Measured values taken from publication PMC5540273 (PLoS ONE, 2017).
“And” between values parts separate entries of the source, which are not always exact repeats. Equal entries are not always repeated. Where two headings read alike, the source gives them in different places.

Legend:
[1] = test system: T1, PFTK1; conditions: concentration: 1 μM, replicates: in singlicate, n = 1
T1 construct: gene CDK14

[2] = test system: PHKG1; conditions: concentration: 1 μM, replicates: in singlicate, n = 1
[3] = test system: PHKG2; conditions: concentration: 1 μM, replicates: in singlicate, n = 1
[4] = test system: PIK3C2B; conditions: concentration: 1 μM, replicates: in singlicate; n = 1
[5] = test system: PIK3C2G; conditions: concentration: 1 μM, replicates: in singlicate, n = 1
[6] = test system: PIK3CA; conditions: concentration: 1 μM, replicates: in singlicate, n = 1
[7] = test system: PIK3CB; conditions: concentration: 1 μM, replicates: in singlicate, n = 1
[8] = test system: PIK3CD; conditions: concentration: 1 μM, replicates: in singlicate, n = 1
[9] = test system: PIK3CG; conditions: concentration: 1 μM, replicates: in singlicate, n = 1
[10] = test system: T2, PIK4CB; conditions: concentration: 1 μM, replicates: in singlicate, n = 1
T2 construct: gene PI4KB
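Further: KINOMEscan kinase panel screen.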

SMILES	%Inh [1] [%]	%Inh [2] [%]	%Inh [3] [%]	%Inh [4] [%]	%Inh [5] [%]	%Inh [6] [%]	%Inh [7] [%]	%Inh [8] [%]	%Inh [9] [%]	%Inh [10] [%]	%Inh ([1]; 1 µM)	%Inh ([2]; 1 µM)	%Inh ([3]; 1 µM)	%Inh ([5]; 1 µM)	%Inh ([6]; 1 µM)	%Inh ([7]; 1 µM)	%Inh ([9]; 1 µM)	%Inh ([10]; 1 µM)	%Inh ([8]; 1 µM)
Cn1cc(-c2ccc3c(c2)CCN3C(=O)Cc2ccccc2Cl)c2c(N)ncnc21 [GSK2608885]	8	1	0	0	0	0	11	30	3	8	–	–	–	–	–	–	–	–	–
Fc1ccc(-c2ncn(CCCN3CCOCC3)c2-c2ccccn2)cc1 [SB-211742]	0	50	0	0	0	0	0	0	0	0	–	–	–	–	–	–	–	–	–
CC(=O)Nc1ccc(COc2ccc(Nc3ccnc4cc(-c5ccccn5)ccc34)cc2)cc1.Cl [GW440148]	25	0	0	0	0	2	100	7	14	16	–	–	–	–	–	–	–	–	–
CN1c2ccc(NCc3ccc(F)cc3)cc2-c2c(cnn2C)S1(=O)=O	0	0	0	0	0	0	0	0	0	0	–	–	–	–	–	–	–	–	–
Cc1c(Cn2c(C)nn3c(=O)cc(N4CCOC(C)C4)nc23)cccc1C(F)(F)F (centres unmarked) [GSK2344444]	48	0	0	31	24	5	97.4	92.7	64	0	–	–	–	–	–	–	–	–	–
O=C(NCCNc1ccnc(Nc2ccc(F)cc2)n1)c1cc2ccccc2s1 [GSK1379874]	0	0	0	0	0	0	0	0	0	0	–	–	–	–	–	–	–	–	–
Cl.Oc1cccc(Nc2ccnc3cc(-c4ccncc4)ccc23)c1 [GW494601]	12	0	0	13	2	0	0	22	0	0	–	–	–	–	–	–	–	–	–
COc1ccc(S(=O)(=O)NC2CCN(c3cc(C)nc(Nc4cccc(C#N)c4)n3)CC2)cc1.O=C(O)C(F)(F)F [GSK1653539]	11	0	9	12	0	6	100	0	33	0	–	–	–	–	–	–	–	–	–
COc1ccc(COc2cc(-n3cnc4ccccc43)sc2C(N)=O)cc1 [GSK1024304]	0	0	0	0	0	0	100	0	0	0	–	–	–	–	–	–	–	–	–
NCC(NC(=O)c1cc(-c2cn[nH]c2)c(-c2ccnc3[nH]ccc23)s1)c1ccccc1.O=C(O)C(F)(F)F.O=C(O)C(F)(F)F (centres unmarked) [GSK1325775]	21	18	26	0	0	0	0	24	3	26	–	–	–	–	–	–	–	–	–
[2H]C([2H])(c1cccc(C(F)(F)F)c1C)n1ccn2c(=O)nc(N3CCOCC3)cc12 [GSK2336394]	12	0	0	0	0	0	97.5	38	0	0	–	–	–	–	–	–	–	–	–
Cc1cccc(-c2nc(-c3ccc(S(C)(=O)=O)cc3)sc2-c2ccncc2)c1	0	0	0	0	49	20	1	25	10	0	–	–	–	–	–	–	–	–	–
O=C(Nc1n[nH]c2cc(-c3cccc(F)c3)ccc12)C1CC1 [SB-735464]	3	0	0	19	20	0	4	14	16	18	–	–	–	–	–	–	–	–	–
COc1cc2c(cc1OCCN1CCN(C)CC1)ncc1c3ccc(C#N)cc3[nH]c21	18	98.2	99.8	0	25	0	0	0	0	0	–	–	–	–	–	–	–	–	–
O=C(NCCNc1ccnc(Nc2ccc(F)cc2)n1)Nc1ccccc1F [GSK1379880]	13	0	0	0	62	0	0	21	0	13	–	–	–	–	–	–	–	–	–
COc1cc2c(cc1OC[C@@H](O)CO)ncc1c3ccc(C#N)cc3[nH]c21	0	95.5	99.2	0	0	18	0	2	9	0	–	–	–	–	–	–	–	–	–
Cn1ccc2ncnc(Oc3ccc(NC(=O)Nc4ccncc4)c(Cl)c3)c21	0	0	5	16	43	11	0	26	26	0	–	–	–	–	–	–	–	–	–
NCCNS(=O)(=O)c1ccc(-c2ccnc3[nH]ccc23)cc1 [GSK977617]	–	–	–	0	–	–	–	0	–	–	16% and 27%	45% and 25%	75% and 60%	32% and 12%	0% and 3%	43% and 15%	80% and 68%	64% and 26%	–

SMILES	%Inh [1] [%]	%Inh [2] [%]	%Inh [3] [%]	%Inh [4] [%]	%Inh [5] [%]	%Inh [6] [%]	%Inh [7] [%]	%Inh [8] [%]	%Inh [9] [%]	%Inh [10] [%]	%Inh ([1]; 1 µM)	%Inh ([2]; 1 µM)	%Inh ([3]; 1 µM)	%Inh ([5]; 1 µM)	%Inh ([6]; 1 µM)	%Inh ([7]; 1 µM)	%Inh ([9]; 1 µM)	%Inh ([10]; 1 µM)	%Inh ([8]; 1 µM)
O=C(Nc1cccc(-c2nn3ncccc3c2-c2ccnc(Nc3cccc(C(F)(F)F)c3)n2)c1)c1c(F)cccc1F [GSK299495]	11	0	0	0	0	0	0	25	0	0	–	–	–	–	–	–	–	–	–
Cc1cn2c(=O)cc(N3CCOCC3)nc2n1Cc1cccc(Cl)c1Cl [GSK2334006]	0	14	14	36	1	3	88	100	22	0	–	–	–	–	–	–	–	–	–
O=C1NC(=O)C(N2CCc3ccccc32)=C1c1cccc(Cl)c1 [SB-408010]	5	0	0	0	0	0	33	9	0	5	–	–	–	–	–	–	–	–	–
N#Cc1c(N2CCOCC2)sc(-c2ccn[nH]2)c1-c1ccc(Cl)cc1	19	9	0	31	37	90	97	46	20	16	–	–	–	–	–	–	–	–	–
CCn1cnc2c(N)ncnc21 [GW345098]	2	4	13	27	31	29	0	0	21	1	–	–	–	–	–	–	–	–	–
O=C(NOCC1CC1)c1ccc(F)c(F)c1Nc1ccc(I)cc1Cl	0	0	0	0	0	15	0	0	0	100	–	–	–	–	–	–	–	–	–
Fc1ccc(-c2nn3c(OCC(F)(F)F)cccc3c2-c2ccncc2)cc1 [GW514784]	3	0	0	0	0	0	0	30	0	0	–	–	–	–	–	–	–	–	–
CC(C)Oc1ccc2c(-c3ccnc(Nc4ccc(N5CCN(C)CC5)cc4)n3)cnn2n1 [GW696155]	55	51	84	0	0	0	21	45	30	33	–	–	–	–	–	–	–	–	–
CNc1ncnc2[nH]ncc12 [SKF-18355]	0	0	0	3	0	1	0	0	5	17	–	–	–	–	–	–	–	–	–
CN(C1=C(c2ccccc2)C(=O)NC1=O)c1ccccc1 [SB-334860]	21	0	0	0	3	0	25	7	10	13	–	–	–	–	–	–	–	–	–
COc1cc(Nc2nccc(N3CCC(NC(=O)c4cccc(NC(C)=O)c4)C3)n2)cc(OC)c1OC (centres unmarked) [GSK1379754]	18	7	3	100	0	99.9	0	0	99.9	0	–	–	–	–	–	–	–	–	–
NS(=O)(=O)c1cccc(-c2ccc3ncc(N4CCOCC4)nc3c2)c1 [GSK1535721]	24	0	41	0	14	13	12	34	29	81	–	–	–	–	–	–	–	–	–
O=c1cc(N2CCOCC2)nc2n(Cc3cccc(F)c3)ccn12 [GSK2297430]	12	0	0	0	0	0	99	6	0	0	–	–	–	–	–	–	–	–	–
CC(C)(CN)c1nc(-c2ccc(Cl)c(O)c2)c(-c2ccncc2)[nH]1.O=C(O)C(F)(F)F [SB-477794]	–	0	–	0	–	0	0	–	0	–	6% and 3%	–	12% and 0%	0% and 5%	–	–	–	25% and 0%	20% and 5%
C[C@@H](Oc1cc(-n2cnc3ccc(NC(=O)NC(C)(C)C)cc32)sc1C(N)=O)c1ccccc1Cl [GSK346294]	24	0	13	0	0	3	5	0	6	0	–	–	–	–	–	–	–	–	–
Cl.Nc1ncnc2occ(-c3ccc(NC(=O)Nc4cc(C(F)(F)F)ccc4F)cc3)c12 [SB-707548]	79	0	8	0	23	0	8	27	6	0	–	–	–	–	–	–	–	–	–
CCCCCc1nc2c(N)ncnc2n1CCCCC [SKF-97255]	2	9	0	0	0	14	0	0	15	1	–	–	–	–	–	–	–	–	–
Cl.Cl.Cl.Fc1ccc(-c2ncn(C3CCNCC3)c2-c2ccnc(Nc3ccccc3)n2)cc1 [SB-238039]	–	–	–	–	–	–	–	–	–	–	16% and 0%	4% and 0%	–	–	6% and 0%	0% and 13%	0% and 26%	7% and 34%	–
